From PubChem
F508del corr = F508del CFTR correction, initial screen, CFBE line, single point; CFBE cells, YFP halide quenching; stimulated with forskolin plus potentiator P3; % fluorescence drop versus neutral controls; activity (quench increase), % at 7.58 µM; hit rate 0.36% among 350,000; AID 720511, 2013;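 active means mean added fluorescence quench of at least 8% versus neutral control, with both replicates also reaching 8%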;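 further: cells transiently co-express mutant CFTR-F508del with the halide-sensitive YFP; corrector assay measuring rescue of mutant channel to the surface after 24 h compound exposure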
FGF22 binding = binders of human FGF22 protein, primary screen, FGF22 synaptogenesis inhibitor project, biophysical, thermal shift, single point; Fibroblast growth factor 22 (Homo sapiens), Q9HCT0; recombinant FGF22 thermal shift, SYPRO orange fluorescence; percent of sucrose octasulfate shift, DMSO zero; activity (Tm shift, normalised), % at 9.99 µM; hit rate 1.5% among 340,000;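 active means mean Tm shift, scaled 0 neutral to 100 positive control, at about 1.3% or above, every replicate too, limit read from the data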
Target sequence (Q9HCT0 whole entry, looked up): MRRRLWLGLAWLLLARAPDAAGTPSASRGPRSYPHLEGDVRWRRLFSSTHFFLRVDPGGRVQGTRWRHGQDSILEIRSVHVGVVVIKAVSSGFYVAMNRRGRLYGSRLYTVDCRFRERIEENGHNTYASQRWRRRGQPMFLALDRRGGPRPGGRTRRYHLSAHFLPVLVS
Vif inh = HIV Vif self-association inhibitors, primary screen, imaging, HEK293T, single point. HEK293T cells, Vif self-association by quenched fluorescence, 24 h. inhibition, % at 7.49 µM. hit rate 0.35% among 340,000. AID 602346, 2012; in the data active means inhibition above about 50%, passing the limit was not always enough
Each line names hits and unclear results; the compound was inactive in the other large screens. A selection: hits, their analogues and other compounds. The true share with any hit is near 1.7%.

CC(C)NC(=O)N(C)C[C@@H]1OCCCC[C@H](C)Oc2ccc(NS(=O)(=O)c3cccs3)cc2C(=O)N([C@@H](C)CO)C[C@@H]1C	none (no result: Vif inh)
COc1ccc(C#Cc2ccc3c(c2)[C@H]2[C@H](CCN2S(=O)(=O)C2=NC(C)C=N2)[C@@H](CO)N3C)cc1 (some centres not stated)	none (no result: FGF22 binding, Vif inh)
COCc1cn(CC[C@@H]2CC[C@H](NC(=O)c3ccc(F)cc3)[C@@H](CO)O2)nn1	none (no result: Vif inh)
O=C(CN(Cc1ccccc1)S(=O)(=O)c1ccccc1)N/N=C/c1ccc([N+](=O)[O-])cc1	none (no result: F508del corr, FGF22 binding)
CC1CCCCC12NC(=O)N(CC(=O)Nc1sccc1C(N)=O)C2=O (configuration not stated)	none
C=CC[C@H](CC(=O)N(CCO)Cc1ccccc1)C(=O)N[C@H](COC(=O)[C@@H](CC=C)Cc1ccc(F)cc1)C(C)(C)C	none
C=CCn1c(C)cc(C2=NNC(=NC(C)(C)C)SC2)c1C	none (no result: F508del corr)
CNC(=O)C[C@@H]1CC[C@@H]2[C@H](COc3ccc(NC(=O)C4CCCCC4)cc3C(=O)N2C)O1	none (no result: Vif inh)
O=C(N/N=C/c1c(O)ccc2ccccc12)c1ccc(Br)o1	F508del corr 12
CNc1ccc2nnc(C(F)(F)C(F)(F)C(F)(F)F)n2n1	FGF22 binding 43
COc1cc(OC)nc(Oc2ccccc2C(=O)Oc2cccc(C)c2)n1	Vif inh 74 (no result: F508del corr, FGF22 binding)
COc1ccc(S(=O)(=O)Nc2ccc3c(c2)C(=O)N([C@H](C)CO)C[C@@H](C)[C@@H](CN(C)Cc2ccc(C(=O)O)cc2)OCCCC[C@H](C)O3)cc1	none (no result: Vif inh)
CC(C)NC(=O)N(C)C[C@H]1Oc2c(NC(=O)Nc3ccccc3)cccc2C(=O)N([C@@H](C)CO)C[C@H]1C	none (no result: Vif inh)
CC1=NNC(=O)C1CCC(=O)N/N=C(/C)c1ccc([N+](=O)[O-])cc1 (configuration not stated)	FGF22 binding 43
O=C(C[C@@H]1CC[C@@H]2[C@H](COC[C@H](O)CN2C(=O)Nc2cc(Cl)cc(Cl)c2)O1)NCC1CC1	none (no result: Vif inh)
Cc1ccccc1NC(=O)COC(=O)CCc1c[nH]c2ccccc12	none
CCOC(=O)C1CCCN(C(=O)c2ccc3c(c2)OCO3)C1 (configuration not stated)	none (no result: F508del corr, FGF22 binding)
C[C@@H]1CN([C@H](C)CO)C(=O)c2cc(NS(=O)(=O)c3ccc(F)cc3)ccc2O[C@@H]1CN(C)Cc1ccncc1	none (no result: Vif inh)
CC(C)CC#Cc1ccc([C@@H]2[C@@H](CO)N3C(=O)CN(S(=O)(=O)c4cccc(F)c4)C[C@@H]23)cc1	none (no result: FGF22 binding, Vif inh)
O=C(C[C@@H]1C[C@H]2c3cc(NC(=O)C4CCC4)ccc3O[C@H]2[C@@H](CO)O1)NCC1CC1	none (no result: Vif inh)
CC(=O)c1ccc(N(CC(=O)Nc2cc(C)on2)S(=O)(=O)c2ccc(C)cc2)cc1	FGF22 binding 43
CN1C(=O)c2cc(NC(=O)Nc3ccc(F)cc3)ccc2OC[C@H]2O[C@@H](CC(=O)NC3CCC3)CC[C@H]21	none (no result: Vif inh)
COc1cccc(-c2cc(=O)c3cc(NC(=O)c4ccccc4)ccc3[nH]2)c1	Vif inh 194
COc1ccc(NC(=O)Nc2ccc3c(c2)C(=O)N([C@H](C)CO)C[C@@H](C)[C@H](CN(C)C(=O)CCCN(C)C)OCCCC[C@@H](C)O3)cc1	none (no result: Vif inh)
COc1ccccc1S(=O)(=O)N1CC[C@@H]2[C@@H](CO)N(C)c3ccc(-c4ccc(F)cc4)cc3[C@@H]21	F508del corr 12.4 (no result: Vif inh)
CS(=O)(=O)c1ccc(Cl)c(NC(=O)COC(=O)CNC(=O)c2ccccc2)c1	FGF22 binding 43.7
COc1ccc(OCCn2cc(C=O)c3ccccc32)cc1	none
Cc1noc(C)c1S(=O)(=O)Nc1ccc2c(c1)C(=O)N([C@H](C)CO)C[C@H](C)[C@@H](CN(C)S(=O)(=O)c1ccc(Cl)cc1)O2	none (no result: Vif inh)
O=C1CSCN1c1ccc(Cl)c(Cl)c1	FGF22 binding 43
C[C@H]1CN([C@@H](C)CO)C(=O)c2cccc(NC(=O)C3CCCCC3)c2O[C@@H]1CN(C)C(=O)Nc1cccc2ccccc12	none (no result: Vif inh)
COc1ccc(-c2cc(C(=O)Nc3ccccc3N3CCOCC3)c3ccccc3n2)cc1OC	FGF22 binding 2.3
Cn1c(=O)c2c(ncn2CC(COCc2ccc(Cl)cc2)OCc2ccc(Cl)cc2)n(C)c1=O (configuration not stated)	none (no result: F508del corr, FGF22 binding)
CCCN1C[C@H](C)[C@H](OC)CN(C)C(=O)c2ccc(NC(=O)Nc3ccccc3F)cc2OC[C@@H]1C	none (no result: Vif inh)
COc1ccc(NC(=O)Nc2ccc3c(c2)[C@@H]2C[C@H](CC(=O)NCc4ccccn4)O[C@H](CO)[C@@H]2O3)cc1	none (no result: Vif inh)
C[C@H](CO)N1C[C@H](C)[C@H](CN(C)C(=O)Nc2cccc3ccccc23)Oc2ccc(NS(=O)(=O)c3ccc(F)cc3)cc2CC1=O	none (no result: Vif inh)
O=C(Cc1ccc(Cl)cc1)Nc1cccc2ncccc12	none
COc1cc(/C=N/NC(=O)c2ccncc2)ccc1Oc1ccc([N+](=O)[O-])cn1	none
CCCc1cc(C(=O)OC)c(NC(=O)CCCC(=O)O)s1	FGF22 binding 44
CCCNC1(C(N)=O)CCN(Cc2ccccc2)CC1	FGF22 binding 43
COc1ccc(-c2csc(NC(=O)c3ccc(OCC(=O)N4CCOCC4)c(OC)c3)n2)cc1OC	FGF22 binding 44
O=C(N/C=C/n1cnc2cc(C(F)(F)F)ccc21)c1ccc(F)cc1	none (no result: Vif inh)
CCCN1C[C@@H](C)[C@H](OC)CN(C)C(=O)c2cc(NC(=O)C3CCC3)ccc2OC[C@@H]1C	none (no result: FGF22 binding, Vif inh)
COC1=Nc2ccccc2N2CCN=C12	none
CN1c2ccc(-c3ccc(F)cc3)cc2[C@H]2[C@H](CCN2S(=O)(=O)c2cccc(F)c2)[C@@H]1CO	F508del corr 13.6 (no result: Vif inh)
CCS(=O)(=O)Nc1ccc2c(c1)C(=O)N(C)[C@@H]1CC[C@H](CC(=O)OC)O[C@@H]1CO2	none (no result: Vif inh)
CC(C)NC(=O)N(C)C[C@H]1Oc2ccc(NC(=O)C3CC3)cc2C(=O)N([C@@H](C)CO)C[C@H]1C	none (no result: Vif inh)
C[C@H]1CN([C@@H](C)CO)S(=O)(=O)c2ccc(-c3ccc(C#N)cc3)cc2O[C@@H]1CN(C)Cc1ccccn1	F508del corr 12 (no result: Vif inh)
CC(=O)Nc1ccc(C(=O)Nc2nc(-c3ccccn3)cs2)cc1	FGF22 binding 44
CC[n+]1c(/C=C/C=C/N(C(C)=O)c2ccccc2)sc2ccccc21	Vif inh 162 (no result: F508del corr, FGF22 binding)
CCOC(=O)c1ccc[n+](CC(=O)Nc2cc(C(F)(F)F)ccc2Cl)c1	Vif inh 53
O=C(Nc1ccc(F)cc1)N1C[C@H]2[C@@H](c3ccccc31)[C@@H](CO)N2C(=O)c1ccccc1	none (no result: Vif inh)
CCOC1=C2CN(S(=O)(=O)c3ccc(C)cc3)CC[C@@H]2N(S(=O)(=O)c2ccc(C)cc2)[C@H](c2ccccc2)C1	F508del corr 12.0 (no result: Vif inh)
CO[C@H]1CN(C)C(=O)c2cc(NC(=O)C3CCC3)ccc2OC[C@@H](C)N(Cc2cccnc2)C[C@@H]1C	none (no result: Vif inh)
CCOC(=O)c1c(C)[nH]c(C(=O)COC(=O)COc2ccc(OC)cc2)c1C	FGF22 binding 44.3
CCOCCCNC(=S)NCCNc1nc2ccc(C)cc2cc1C#N	FGF22 binding 43.7
O=C(C[C@@H]1CC[C@@H](NC(=O)C2CCC2)[C@H](CO)O1)Nc1nccs1	none (no result: Vif inh)
COCCCN=C1NN=C(c2cc(C)n(Cc3ccco3)c2C)CS1	F508del corr 18
CC(=O)Nc1ccc(-c2csc(NC(=O)CCNC(=O)c3ccco3)n2)cc1	none
CCCc1ccc(C(C)NC(=S)NCc2ccc(F)cc2)cc1 (configuration not stated)	none
COc1ccc(NC(=O)Nc2ccc3c(c2)C(=O)N([C@@H](C)CO)C[C@@H](C)[C@H](CN(C)S(=O)(=O)c2ccc(Cl)cc2)OCCCC[C@@H](C)O3)cc1	none (no result: Vif inh)
COc1ccc(NC(=O)c2cn(-c3ccccc3)nc2-c2ccncc2)cc1	none
O=C(c1cccnc1)N1CC(=O)N2[C@H](CO)[C@H](c3ccc(C#CCC4CCCC4)cc3)[C@H]2C1	none (no result: Vif inh)
O=C(/C=C/c1ccc(Br)o1)Nc1nccs1	FGF22 binding 44
